TRb-SRC2 inh – qHTS for Inhibitors of the Interaction of Thyroid Hormone Receptor and Steroid Receptor Coregulator 2; 0.065% of 280,000 active; TRbeta-SRC2 peptide binding, fluorescence polarization; receptor liganded with 1 µM T3; Thyroid hormone receptor beta (Homo sapiens), P10828; Potency, µM (series often up to 106 µM), most hits filed as inhibitors; further: nearly all actives have a fitted effect of over 50% in size
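Read-out is fluorescence polarization (555 nm excitation, 632 nm emission) of a Texas Red SRC2 coactivator peptide; loss of signal reflects blocked binding to human TRb ligand-binding domain in the presence of 1 uM T3.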
Tau ThT inhib – qHTS for Inhibitors of Tau Fibril Formation, Thioflavin T Binding. 2.1% of 270,000 active. recombinant tau K18 P301L, heparin-induced fibrillization, ThT fluorescence. Microtubule-associated protein tau (Homo sapiens), P10636. Potency, µM (top dose mostly 57.4 µM), hits mostly inhibitors; further: nearly all actives have a fitted effect of over 55% in size
Target sequence (P10636 561-689 P618L limits assumed): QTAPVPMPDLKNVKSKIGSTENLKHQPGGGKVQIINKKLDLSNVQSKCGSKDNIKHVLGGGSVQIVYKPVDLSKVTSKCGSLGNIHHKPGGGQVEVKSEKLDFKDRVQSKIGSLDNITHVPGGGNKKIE
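ThT emission at 510 nm, taken 1 hr after adding 30 uM dye, quantifies aggregates formed when 20 uM heparin acts on human tau K18 P301L for 6 hr at 37 C.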
Tau FP inhib – qHTS for Inhibitors of Tau Fibril Formation, Fluorescence Polarization; Microtubule-associated protein tau (Homo sapiens), P10636; K18 P301L tau heparin fibrillization, Alexa594 FP, 6 h; Potency, µM (highest dose often 57.7 µM), most hits filed as inhibitors; 0.39% of 280,000 active; AID 1468, 2008; further: nearly all actives have a fitted effect of over 55% in size
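Quantitative HTS format: compounds meet 15 uM recombinant K18 P301L tau and Alexa 594-tau tracer in 100 mM sodium acetate pH 7; 20 uM heparin triggers fibrillization at 37 C over 6 hr; FP gives the signal.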
GoLoco inh red – qHTS Assay for Inhibitors of RGS12 GoLoco Motif Activity (Red Fluorophore); Guanine nucleotide-binding protein G(i) subunit alpha-1 (Homo sapiens), P63096; Gai1:RGS12 GoLoco peptide FP, rhodamine, 10 min; Potency, µM (doses to about 61.6 µM), actives largely listed as inhibitors; 0.44% of 230,000 active; AID 880, 2007; active means well fitted inhibition curve with a large enough effect, not every such curve was filed as active; inactive means no such curve, though single readings can be large or run the other way; further: nearly all actives have a fitted effect of over 30% in size
Target sequence (P63096 whole entry, looked up): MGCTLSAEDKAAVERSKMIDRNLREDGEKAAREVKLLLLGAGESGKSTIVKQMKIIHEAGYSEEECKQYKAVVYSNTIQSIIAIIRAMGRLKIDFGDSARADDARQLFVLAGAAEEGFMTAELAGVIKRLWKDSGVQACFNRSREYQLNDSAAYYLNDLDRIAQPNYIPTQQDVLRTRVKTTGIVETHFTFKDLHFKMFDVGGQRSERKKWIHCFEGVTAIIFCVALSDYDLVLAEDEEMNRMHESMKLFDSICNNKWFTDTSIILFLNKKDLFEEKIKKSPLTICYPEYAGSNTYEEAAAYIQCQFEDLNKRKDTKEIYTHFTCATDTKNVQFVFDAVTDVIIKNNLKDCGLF
Tau fluor cs – Counterscreen qHTS for Inhibitors of Tau Fibril Formation, Fluorescence Polarization; tau K18 P301L (four-repeat tau fragment) Alexa594 fluorescence, heparin fibrillization; Potency, µM (highest dose often 57.7 µM); 0.93% of 280,000 active; AID 1463, 2008; further: nearly all actives have a fitted effect of over 55% in size
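Human K18 P301L tau (15 uM unlabeled plus 0.24 uM Alexa 594-labeled, final) in 100 mM sodium acetate pH 7 was mixed with compound and 20 uM heparin and incubated 6 hr at 37 C.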
TexasRed fluor – Total Fluorescence Counterscreen for Inhibitors of the Interaction of Thyroid Hormone Receptor and Steroid Receptor Coregulator 2 | Potency, µM (series often up to 106 µM) | AID 1479, 2009 | TRb/SRC2 Texas Red total fluorescence interference | 0.29% of 280,000 active; active means well fitted curve in either direction with a large enough effect; inconclusive means small, poorly fitted or top-dose-only effect
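Human TRb ligand-binding domain at 0.6 uM with 20 nM Texas Red SRC2 peptide in Tris buffer containing 1 uM T3 and 5% DMSO, incubated with compound 5 h at ambient temperature. Total fluorescence (555/632 nm) calculated as parallel + 2 × perpendicular.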
Numbers stand for hits; . = inactive; ? = inconclusive; / = no result shown; [ ] = dose if it differs, or a comment. Rows were chosen to be rich in hits. Some 3.2% of all compounds tested hit in one or more screens of this group. Unless noted, the call rests on the fitted dose curve; in most records, active means well fitted curve in the direction sought with a large enough effect; inconclusive means small, poorly fitted or top-dose-only effect, or another doubt; inactive means no such curve, though single readings can be large; an effect the other way counts as inactive or inconclusive.

SMILES	TRb-SRC2 inh	Tau ThT inhib	Tau FP inhib	GoLoco inh red	Tau fluor cs	TexasRed fluor
CSCC[C@H](NC(=O)[C@H](CC(C)C)N(C)C(=O)[C@@H]1CCCN1C(=O)[C@H](Cc1ccccc1)NC(=O)[C@H](Cc1ccccc1)NC(=O)CCC(C)N)C(=O)O (stereo partly drawn)	.	/	/	/	/	.
O=C(O)c1ccc(N/N=C/c2cc3c(cc2[N+](=O)[O-])OCO3)cc1	.	14.1µM	.	.	.	.
Cc1ccc(S(=O)(=O)Nc2ccc(N=Nc3ccc(O)cc3)cc2)cc1	.	14µM	?	.	18µM[quencher]	.
O=C(Cc1cc(=O)[nH][nH]1)N/N=C/C=C/c1ccccc1	.	13µM	?	.	.	.
CCSC1=NC(=O)/C(=C2/C=Cc3ccccc3N2CC)S1	.	7.1µM	.	1.3µM	?	.
Cc1ccccc1-c1ccc(Nc2ccc(N3CCOCC3)cc2)nn1	.	14µM	.	.	?	.
COc1cc(SC#N)ccc1N=Cc1c(C)[nH]n(-c2ccc(Cl)cc2)c1=O	.	11µM	?	.	.	.
Cc1ccc(NC(=O)c2c(C)oc3ncn(C)c(=O)c23)cc1F	.	.	.	/	.	.
O=C(O/N=C\c1ccc(N2CCOCC2)c([N+](=O)[O-])c1)c1ccc(F)cc1	.	5µM	.	.	.	.
Cc1ccc2nc(/C(C#N)=C\c3ccc([N+](=O)[O-])o3)[nH]c2c1	?	8.9µM	?	.	13µM[quencher]	.
O=C(Cn1c(=O)n(CC2CCCO2)c(=O)c2ccccc21)Nc1ccc(F)cc1F (stereo not drawn)	.	.	.	/	.	.
CCc1ccc2c(c1)C1(NN=C(c3cccc4ccccc34)S1)C(=O)N2 (stereo not drawn)	.	15.8µM	.	.	?	.
COc1cc([N+](=O)[O-])cc(/C=N\NC(=O)C2COc3ccccc3O2)c1O (stereo not drawn)	.	10µM	.	.	.	.
COc1ccc2ccccc2c1/C=C\C(=O)c1ccccc1	/	/	/	.[14.2 µM]	/	/
CCCC(=O)Nc1nc(C)c(-c2csc(Nc3ccccc3C)n2)s1	.	?	?	.	.	.
CCOC(=O)Cc1ccc(NC(=O)Nc2nnc(N3CCCCC3C)s2)cc1 (stereo not drawn)	.	?	.	/	.	.
Cc1ccc(S(=O)(=O)Nc2ccc(NS(=O)(=O)c3ccc(C)cc3)c3ncccc23)cc1	.	/	/	/	/	.
CCOC(=O)c1c(C)[nH]c(-c2csc(N)n2)c1C	.	25µM	?	.	?	.
CCOc1ccccc1N1CCN(C2=C(NS(=O)(=O)c3cccs3)C(=O)c3ccccc3C2=O)CC1	.	8.9µM	?	.	13µM[quencher]	.
CCC(=O)Nc1nc(C)c(-c2csc(Nc3ccccn3)n2)s1	.	14µM	?	.	?	.
CCOc1ccc(-c2cn3c(n2)sc2cc(C(=O)NCCCN4CCCCC4)ccc23)cc1	.	.	.	/	?	.
O=C(CN1C(=O)S/C(=C\C=C\c2ccccc2)C1=O)Nc1cccc(O)c1	.	?	?	.	15.8µM[quencher]	.
CCN(CC)c1ccc(/C=C2/C(=O)ON=C2C)cc1	.	8.9µM	.	.	.	.
CCc1ccccc1NC(=O)N1CCOc2ccccc21	.	.	.	/	.	0.0089µM[quencher]
Cc1c(Cc2ccccc2)sc(/N=C/c2ccc3ccccc3c2)c1C(N)=O	.	.	.	.	.	.
SMILES	TRb-SRC2 inh	Tau ThT inhib	Tau FP inhib	GoLoco inh red	Tau fluor cs	TexasRed fluor
CN(C)c1cccc(C(=O)Nc2cccc(F)c2)c1	.	?	.	.	.	.
Cc1ccccc1N=Cc1cc2c(cc1[N+](=O)[O-])OCO2	.	.	.	.	.	.
C=CCSc1nnc2nc3[nH]c4c(C)cccc4c3nn12	.	15.8µM	.	.	.	.
Oc1ccc(-c2csc(-c3c[nH]c4ccccc34)n2)c(O)c1	.	6.3µM	?	.	10µM[quencher]	.
COc1cccc(C2=CC(c3ccccc3F)n3ncc(C(=O)Nc4ccc(F)cc4)c3N2)c1 (stereo not drawn)	.	.	?	/	?	.
CCc1ccc(-n2c(-c3ccccc3)c(C)n3c4c(=O)n(C)c(=O)n(C)c4nc23)cc1	.	.	.	/	.	56.2µM[quencher]
C=CCn1c(NC(=O)c2ccc(Br)o2)c(S(=O)(=O)c2ccccc2)c2nc3ccccc3nc21	.	20µM	?	.	.	.
COC(=O)NC(c1ccccc1)[C@@]1(C(=O)OC)CCCC1=O (stereo partly drawn)	.[11.2 µM]	.[11.5 µM]	.[11.6 µM]	/	.[11.6 µM]	.[11.2 µM]
COc1ccc(CC(=O)Nc2ccc3nc(Nc4cccc(Cl)c4)cc(C)c3c2)cc1	.	?	?	/	4.5µM[quencher]	.
O=C(Nc1ccccc1)c1cc(Cl)ccc1O	.	/	/	/	/	.
COc1ccc(/C=N/Nc2ccc([N+](=O)[O-])cc2S(=O)(=O)N2CCN(C)CC2)cc1	.	?	.	.	.	.
CC(C)[C@@H](OCc1ccccc1)[C@H](C)/C=N\O[C@@H](C)c1cn([C@@H]2COC[C@@H]2O)nn1	.[11.2 µM]	.[11.5 µM]	.[11.6 µM]	/	.[11.6 µM]	.[11.2 µM]
OCCN(CCO)c1ccc(C(c2ccc(Cl)cc2)c2ccc(N(CCO)CCO)cc2Cl)c(Cl)c1	.	.	.	.	.	.
O=[N+]([O-])c1cc(/C=N/O)ccc1N1CCCC1	.	?	.	.	.	.
CC[C@@H]1O[C@]2(C=C[C@@H]1C)C[C@H]1C[C@H](CC=C(C)[C@@H](O[C@@H]3C[C@H](OC)[C@H](O[C@@H]4C[C@H](OC)[C@H](O)[C@H](C)O4)[C@H](C)O3)[C@@H](C)C=CC=C3CO[C@@H]4[C@@H](O)C(C)=C[C@@H](C(=O)O1)[C@]34O)O2	.	/	/	.	/	.
COC(=O)[C@H](COC(C)(C)C)NC(=O)O[C@@H]1C(=O)c2cc(OC)ccc2O[C@H]1c1ccc(OC)c(Br)c1	.	?	.	.	.	.
COc1ccccc1Nc1nc(-c2sc(NC(=O)c3ccccc3)nc2C)cs1	.	?	.	.	?	.
C=CCOC(=O)N[C@H](C[N+](=O)[O-])c1ccccc1	.	.	.	.	.	.
CN(/N=C\c1ccccc1O)c1ccc2ccccc2n1	/	/	/	.[14.2 µM]	/	/
O=C1CCCC2CCCCN12 (stereo not drawn)	.	.	.	.	.	.
Oc1ccc2ccccc2c1/C=N/c1nccs1	35µM	?	.	.	.	?
c1ccc2c(c1)C(=Nc1ccc(N=C3c4ccccc4-c4ccccc43)cc1)c1ccccc1-2	/	/	/	.[14.2 µM]	/	/
Cc1cc(C)cc(NC(=O)Nc2ccc(N3CCCCC3)cc2)c1	.	?	.	.	20µM[quencher]	.
CCCC(=O)Nc1ccc(C(=O)N/N=C/c2ccc([N+](=O)[O-])o2)cc1	.	8.9µM	.	.	.	?
